Reference: PubChem BioAssay AID489043 (National Center for Advancing Translational Sciences (NCATS), 2010)
Results filed as inconclusive are left out. Calls of active or inactive are those of the source. Calls come from the whole dose curve; as a rule, active = well fitted activation curve with a large enough effect; inconclusive = small, poorly fitted or top-dose-only effect; inactive = flat fitted curve, though single readings scatter.
Note: nearly all actives have a fitted effect of over 65% in size.
Potency is the fitted concentration of half-maximal effect.

These compounds were tested against Relaxin receptor 2 (Homo sapiens) (UniProt Q8WXD0) (assay: qHTS Assay for Agonists of the Relaxin Receptor RXFP1: RXFP2 Hit Validation). Conditions: HEK293 RXFP2 cAMP TR-FRET, 30 min; series mostly up to 115 µM.
Sequence of Relaxin receptor 2 (Homo sapiens) (Q8WXD0 whole entry, looked up): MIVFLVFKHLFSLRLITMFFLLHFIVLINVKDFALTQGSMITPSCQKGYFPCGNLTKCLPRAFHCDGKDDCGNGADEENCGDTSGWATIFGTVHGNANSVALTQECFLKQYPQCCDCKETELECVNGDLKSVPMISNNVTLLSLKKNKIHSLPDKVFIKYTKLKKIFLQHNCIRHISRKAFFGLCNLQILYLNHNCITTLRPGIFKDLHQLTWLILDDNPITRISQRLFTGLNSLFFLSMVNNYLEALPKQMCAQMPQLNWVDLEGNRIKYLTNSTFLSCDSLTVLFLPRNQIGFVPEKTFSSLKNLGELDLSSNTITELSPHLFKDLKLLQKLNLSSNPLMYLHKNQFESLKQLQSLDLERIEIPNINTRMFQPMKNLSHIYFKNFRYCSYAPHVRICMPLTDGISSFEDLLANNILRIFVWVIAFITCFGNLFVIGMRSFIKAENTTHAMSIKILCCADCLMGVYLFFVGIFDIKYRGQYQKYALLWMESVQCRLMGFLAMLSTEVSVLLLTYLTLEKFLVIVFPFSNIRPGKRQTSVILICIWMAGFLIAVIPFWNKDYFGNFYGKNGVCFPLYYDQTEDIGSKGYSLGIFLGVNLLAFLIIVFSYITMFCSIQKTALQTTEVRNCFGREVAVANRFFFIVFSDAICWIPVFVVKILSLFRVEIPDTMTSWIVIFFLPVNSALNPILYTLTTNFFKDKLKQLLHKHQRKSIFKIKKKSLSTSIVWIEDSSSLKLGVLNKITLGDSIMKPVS
How it was run: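 HEK293 cells expressing RXFP2, cultured 16-24 hr, treated 30 min at 37C with compounds plus PDE4 inhibitor Ro 20174. cAMP measured by HTRF TR-FRET; EC50 from Hill fits, normalized to buffer and 29 nM porcine relaxin.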
`CC1(C)Cc2c(sc3c2c2ncnn2c2nnc(SCC(=O)NCc4ccco4)n32)CO1` was tested, and the Potency was 7.76 µM (active). In the case of `O=C(O)c1ccc(CN2C(=O)c3ccc(C(=O)O)cc3C2=O)cc1`, the Potency is reported as “inactive”. `CCCC(=O)Nc1ncnc2c1ncn2[C@@H]1O[C@@H]2OP(=O)(O)OC[C@H]2[C@H]1OC(=O)CCC` was tested, and the Potency was 0.868 µM (active). With `CC1(C)Cc2nc3sc4c(SCC(=O)NC(c5ccccc5)c5ccccc5)ncnc4c3cc2CO1` the Potency was 6.15 µM (active). `Nc1nnc(CC(=O)N/N=C/c2ccc(-c3ccc(Cl)cc3Cl)o2)s1` was tested, and the Potency was “inactive”. In the case of `N#Cc1c(N)nc(SCC(=O)C23CC4CC(CC(C4)C2)C3)c(C#N)c1-c1ccc(Cl)cc1`, the Potency is reported as 12.3 µM (active). With `COC(=O)c1sc(N2C(=O)C(O)=C(C(=O)c3ccc(C)o3)C2c2ccc(F)cc2)nc1C` (stereo not drawn) the Potency was 2.75 µM (active). `Cc1cc(C)c(NC(=O)CS(=O)CC(=O)Nc2ccc(F)cc2F)c(C)c1` (stereo not drawn) was tested, and the Potency was “inactive”. `Nc1cc2ccncc2c2ccccc12` was tested, and the Potency was “inactive”. With `Cn1c(N)c(C(=O)CSc2nn(-c3ccc(F)cc3)c(=S)s2)c(=O)n(C)c1=O` the Potency was 21.8 µM (active). For `Cc1ccc(C(=O)Nc2cccc(C(F)(F)F)c2)cc1NC(=O)c1cnnc2ccccc12`, the Potency was “inactive”. In the case of `O=C(Nc1ccccc1C(=O)Nc1ccccc1)c1ccco1`, the Potency is reported as “inactive”. For `C=C[C@@]1(C)CC(=O)[C@]2(O)[C@@]3(C)[C@@H](O)CCC(C)(C)[C@@H]3[C@H](O)[C@H](OC(C)=O)[C@@]2(C)O1`, the Potency was 0.0488 µM (active). `CCc1cc2cc3c(cc2nc1SCC(=O)Nc1nccs1)OCO3` was tested, and the Potency was 21.8 µM (active). `O=C(O)c1ccc(N=C2NC(=O)C(CO)(CO)S2)cc1` was tested, and the Potency was “inactive”. With `COc1ccc(S(=O)(=O)N2CCOCC2)cc1NC(=O)CSc1ncnc2ccccc12` the Potency was 24.5 µM (active). `CCn1c(=O)c2cc(C(=O)Nc3cccc(C(C)=O)c3)sc2c2ccccc21` was tested, and the Potency was “inactive”. For `O=C(Cn1cnc2c(nnn2-c2ccc(F)cc2)c1=O)NCC1CCCO1` (stereo not drawn), the Potency was 11 µM (active). For `Cc1ccccc1NC(=O)CNc1ccccc1C(=O)NCc1ccco1`, the Potency was “inactive”. In the case of `COc1ccc(C(=O)Nc2ccc(S(=O)(=O)Nc3onc(C)c3C)cc2)c(OC)c1`, the Potency is reported as 9.43 µM (active). `O=C(NC1CCCCCC1)c1cc2c(=O)n3ccccc3nc2s1` was tested, and the Potency was 38.9 µM (active). With `COc1ccccc1CNS(=O)(=O)c1cc(CN2C(=O)c3cccnc3C2=O)ccc1OC` the Potency was 30.9 µM (active). In the case of `O=C1CN(c2nc3ccccc3n3cnnc23)CC(=O)N1CCc1ccccc1`, the Potency is reported as “inactive”. In the case of `CCN(CC)S(=O)(=O)c1ccc(N2CCOCC2)c(NC(=O)c2cc([N+](=O)[O-])ccc2Cl)c1`, the Potency is reported as “inactive”. With `CC(=O)Nc1cccc(NC(=O)CSc2nc3c(c(=O)n(C)c(=O)n3C)n2C)c1` the Potency was 34.6 µM (active). In the case of `Cc1cc(NC(=O)CSc2ncnc3c2cnn3-c2cccc(Cl)c2)no1`, the Potency is reported as “inactive”. For `CCN(CC)CCCCCC(=O)Nc1ccccc1C(=O)Nc1ccccc1`, the Potency was “inactive”. `CCN(CC)c1ccc(S(=O)(=O)N2CCOCC2)cc1NC(=O)CSc1nncn1C` was tested, and the Potency was 12.3 µM (active). With `O=C(O)CSc1ccnc2cc(Cl)ccc12` the Potency was 21.8 µM (active). With `CCOC(=O)c1sc(NC(=O)CCc2ccc(OC)cc2)nc1C` the Potency was 17.3 µM (active). `c1ccc(COn2nnc3ccccc32)c(COn2nnc3ccccc32)c1` was tested, and the Potency was “inactive”. With `CCn1c(=O)c2sccc2n2c(CCCC(=O)NCc3cccnc3)nnc12` the Potency was “inactive”. In the case of `CCCn1c(SCC(=O)Nc2ccc(NC(C)=O)cc2)nc2c1c(=O)n(C)c(=O)n2C`, the Potency is reported as 34.6 µM (active).
